Source: PubChem BioAssay (Sanford-Burnham Center for Chemical Genomics)
In the library only some 4% were active in any assay of this set; here they are far more common.
TWEAK-Fn14 inh – blocks TWEAK-Fn14 interaction in a reporter cell assay. TWEAK-stimulated Fn14 reporter cells, luciferase luminescence, 8 h. 2% of 360,000 active. inhibition, % at 10 µM; in the data active = inhibition above about 50%
HIF-2a block – HIF-2a inhibition; inhibition, % at 18.8 µM; AID 624352; 0.72% of 360,000 active; 786-0 RCC cells HIF-2a reporter, luciferase luminescence, overnight;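 active = inhibition of the luminescence signal of 40% or more relative to plate controls, in a single-dose primary screen at 18.75 µM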
KKLEB tox – reduces viability of KKLEB cystic fibrosis airway cells. KKLEB CF airway cells viability, ATPlite luminescence, overnight; active compounds read low; cells stimulated with P. aeruginosa culture filtrate. activity change (cytotoxicity), % at 5 µM. AID 602141. 0.36% of 360,000 active;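 active = corrected activity change at or below -50% at 5 µM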
Peg3 promoter – inhibitors of Peg3 promoter; 1.7% of 360,000 active; inhibition, % at 20 µM; HeLa PEG-Prom luciferase reporter, luminescence, overnight;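 active = inhibition of at least 50% at 20 µM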
CF NFkB block – cystic fibrosis NF-kB activation inhibition. KKLEB NF-kB-GFP reporter, PAF-induced, GFP fluorescence overnight. inhibition, % at 5 µM. 0.86% of 360,000 active. AID 588850;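 active = at least 50% inhibition at 5 µM, scaled per plate between neutral and stimulator controls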;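 also: PAF is a Pseudomonas aeruginosa culture filtrate used as stimulus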
TROY NFkB inh – blocks TROY-dependent signaling in reporter cells | AID 1347056 | Q293 LMP1-TROYcd NF-kB luciferase reporter, 4 h | inhibition, % at 10 µM | 0.98% of 360,000 active;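 active = compounds whose plate-normalised and pattern-corrected inhibition of the luciferase reporter signal at the single screening dose is 50% or more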
Mdm2-MdmX confirm – Mdm2/MdmX (human) interaction inhibition, confirmed | shares compounds with HIF-2a block | SaOS-2 split-luciferase Mdm2/MdmX complementation, luminescence | 99% of 740 active | inhibition, % at 8 µM | AID 504601;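 active = mean inhibition of the luminescence signal across two replicates at or above 26 percent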
Target sequence (O15151 whole entry, looked up): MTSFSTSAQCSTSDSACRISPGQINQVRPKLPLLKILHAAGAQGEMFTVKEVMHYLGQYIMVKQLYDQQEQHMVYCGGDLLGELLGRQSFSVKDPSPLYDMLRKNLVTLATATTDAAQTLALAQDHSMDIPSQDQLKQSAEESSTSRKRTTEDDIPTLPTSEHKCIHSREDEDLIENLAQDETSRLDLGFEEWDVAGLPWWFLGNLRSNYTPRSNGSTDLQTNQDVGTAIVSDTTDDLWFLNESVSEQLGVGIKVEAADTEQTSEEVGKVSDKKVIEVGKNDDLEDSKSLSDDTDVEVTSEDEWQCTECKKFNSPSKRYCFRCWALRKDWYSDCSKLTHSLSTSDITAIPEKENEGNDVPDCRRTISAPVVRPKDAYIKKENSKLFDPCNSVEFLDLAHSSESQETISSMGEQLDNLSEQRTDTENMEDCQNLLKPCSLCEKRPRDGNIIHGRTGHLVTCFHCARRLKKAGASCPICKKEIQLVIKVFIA
Target sequence (Q00987 whole entry, looked up): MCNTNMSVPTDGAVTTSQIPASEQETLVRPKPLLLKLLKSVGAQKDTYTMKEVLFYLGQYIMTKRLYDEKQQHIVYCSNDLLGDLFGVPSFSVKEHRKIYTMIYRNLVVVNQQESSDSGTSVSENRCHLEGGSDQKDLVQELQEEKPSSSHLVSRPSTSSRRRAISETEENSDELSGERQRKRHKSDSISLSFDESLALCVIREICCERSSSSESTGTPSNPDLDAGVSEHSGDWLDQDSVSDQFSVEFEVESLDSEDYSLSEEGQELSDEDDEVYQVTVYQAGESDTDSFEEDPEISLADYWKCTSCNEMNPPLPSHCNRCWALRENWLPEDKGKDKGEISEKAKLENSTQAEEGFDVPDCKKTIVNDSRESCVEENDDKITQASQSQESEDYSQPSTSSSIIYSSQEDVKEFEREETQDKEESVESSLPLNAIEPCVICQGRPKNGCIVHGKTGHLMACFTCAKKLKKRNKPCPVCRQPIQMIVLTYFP
HIF-2a inh conf – confirmation of HIF-2a inhibitors; shares compounds with HIF-2a block; 786-0 RCC cells, HIF-2a luciferase reporter luminescence, overnight; inhibition, % at 18.8 µM; 56% of 1,800 active; AID 651580;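 active = mean inhibition across four replicates of at least 40 percent at the single tested concentration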
HIF-1a cs – HIF-1a inhibition counter-screen for HIF-2a hits; shares compounds with HIF-2a block; MiaPaCa-2 HIF-1a luciferase reporter, desferoxamine, overnight; inhibition, % at 18.8 µM; 72% of 1,800 active;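 active = mean inhibition of the reporter signal across four replicates at the single tested dose of 50% or more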
Each line names hits and unclear results; the compound was inactive in the other large screens (follow-up assays come after a bar, where shown).

C[C@H](CO)N1C[C@H](C)[C@@H](CN(C)C(=O)Nc2ccccc2)Oc2ccc(NC(=O)Nc3ccc(C(F)(F)F)cc3)cc2C1=O	none
Nc1ccc(-c2nc3c(Cl)cc(N)cc3[nH]2)cc1	TWEAK-Fn14 inh 67.1, HIF-2a block 88.0, TROY NFkB inh 61.8 | HIF-2a inh conf 95.7 | HIF-1a cs 84.8
CCC1(C)OC(=O)N2CCc3c(C)[nH]c4c(C)ccc(c34)C21C (configuration not stated)	none
Cc1ccc(NC(=O)c2nc(S(=O)(=O)Cc3ccccc3C)ncc2Cl)cc1C	TWEAK-Fn14 inh 82.8, HIF-2a block 93.0, KKLEB tox -97.6, Peg3 promoter 108.1, CF NFkB block 99.0, TROY NFkB inh 85.6 | Mdm2-MdmX confirm 103.5
Cc1c(NC(=O)c2ccc(CN3CCc4ccccc4C3)cc2)c(=O)n(-c2ccccc2)n1C	none
Cc1ccc(S(=O)(=O)Nc2c(C)ccc3nsnc23)cc1	none
CC(C)(C)NC(=O)CSc1ncnc2c1nnn2Cc1ccccc1Cl	HIF-2a block 48 | HIF-2a inh conf inactive | HIF-1a cs inactive
CCN(CC)c1ccc(N2C(=NC(=O)C3CCCO3)SC3CS(=O)(=O)CC32)cc1 (configuration not stated)	none
COc1ccc2cc1Oc1ccc(cc1)C[C@H]1c3cc(c(OC)cc3CCN1C)Oc1c(OC)c(OC)cc3c1[C@@H](C2)N(C)CC3	Peg3 promoter 52 | Mdm2-MdmX confirm 100
CCc1ccc(NC(=O)c2nc(S(=O)(=O)Cc3ccccc3)ncc2Cl)cc1	TWEAK-Fn14 inh 85.9, HIF-2a block 94.9, KKLEB tox -96.8, Peg3 promoter 100.7, CF NFkB block 91.3, TROY NFkB inh 78.8 | Mdm2-MdmX confirm 103.5 | HIF-2a inh conf 88.0 | HIF-1a cs 87.0
O=C(COc1ccc2cc(Br)ccc2c1)N1CCOCC1	none
CCN(CC(=O)Nc1ccc(NC(C)=O)cc1)C(=O)C1(c2ccc(Cl)cc2)CCC1	HIF-2a block 51 | HIF-2a inh conf inactive | HIF-1a cs inactive
O=C(NCc1cccnc1)/C(=C\c1ccc(-c2ccc(Br)cc2)o1)S(=O)(=O)c1ccccc1	TWEAK-Fn14 inh 99.9, HIF-2a block 92.7, KKLEB tox -55.5, Peg3 promoter 106.7, CF NFkB block 86.1, TROY NFkB inh 83.4 | Mdm2-MdmX confirm 103.2 | HIF-2a inh conf 97.9 | HIF-1a cs 106.0
Cc1nc2cc(-c3ccc(Cl)cc3)nn2c(C)c1CCC(=O)NCc1ccco1	HIF-2a block 81 | HIF-2a inh conf 87 | HIF-1a cs inactive
COc1ccc(C(=O)N/C(=C\c2ccc(-c3cccc([N+](=O)[O-])c3)o2)C(=O)NCCCN2CCOCC2)cc1	none
CCOc1cccc(C(=O)Nc2cccc(C(=O)NCC(C)C)c2)c1	none
CCOc1ccc2nc(C)cc(Nc3cccc([N+](=O)[O-])c3)c2c1	HIF-2a block 63, Peg3 promoter 92 | Mdm2-MdmX confirm 103 | HIF-2a inh conf inactive | HIF-1a cs 101
CC(C)(C)c1ccc(-c2cc(N)n[nH]2)cc1	HIF-2a block 87.1 | HIF-2a inh conf 94.7 | HIF-1a cs 74.2
Cc1ccc(C)c(/C(O)=C2\C(=O)C(=O)N(CCCn3ccnc3)C2c2cccnc2)c1 (configuration not stated)	none
COCCNC(=S)NNc1ccc(Cl)c(C(=O)O)c1	none
Fc1ccc(/C=C2\CCCC3=C2Nc2ncnn2C3c2ccc(F)cc2)cc1 (configuration not stated)	HIF-2a block 86.1, Peg3 promoter 91.3, CF NFkB block 79.6 | HIF-2a inh conf inactive | HIF-1a cs 66.0
CCSc1nc2ccccc2n1C(=O)/C=C/c1ccc(OC)c(OC)c1	TWEAK-Fn14 inh 100, HIF-2a block 78, Peg3 promoter 103, CF NFkB block 84 | Mdm2-MdmX confirm 102 | HIF-2a inh conf inactive | HIF-1a cs 101
COc1cc(Nc2ncc3c(n2)CCN(C(=O)Nc2ccc(C(C)C)cc2)C3)cc(OC)c1OC	none
CC(C)c1ccc2c(c1)C1Cc3ccccc3C1N2 (configuration not stated)	none
COCCN=C1N[C@@H](c2ccccc2)C(C(=O)OC)=C(C)N1Cc1ccccc1	none
C[C@@]12C(=O)OC(=O)[C@]1(C)C1CCC2O1	TWEAK-Fn14 inh 98.3, HIF-2a block 78.6, Peg3 promoter 84.5, CF NFkB block 83.8, TROY NFkB inh 65.6 | Mdm2-MdmX confirm 100.0
O=C(OCn1ncc(Cl)c(Cl)c1=O)c1ccc(F)cc1	none (no result: TWEAK-Fn14 inh, HIF-2a block, KKLEB tox, Peg3 promoter, CF NFkB block, TROY NFkB inh) | Mdm2-MdmX confirm 103
O=C(N/N=C\c1c(O)ccc2ccccc12)c1ccc(O)cc1	none
COCCSc1nnc(NC(=O)c2ccc([N+](=O)[O-])cc2)s1	none
COc1ccc(S(=O)(=O)N2CCCCCC2)cc1N	none
O=C(C1c2ccccc2C(=O)N2CCc3ccccc3C12)N1CCN(Cc2ccccc2)CC1 (configuration not stated)	none
Cc1ccc(S(=O)(=O)c2ncccc2[N+](=O)[O-])cc1	TWEAK-Fn14 inh 95, HIF-2a block 72, KKLEB tox -65, Peg3 promoter 102, CF NFkB block 102, TROY NFkB inh 53 | Mdm2-MdmX confirm 100 | HIF-2a inh conf 47 | HIF-1a cs inactive
CCn1c2c(c(=N)c3c1CCC3)CCCC2	none
Fc1ccc(Sc2nc(-c3ccccc3)nnc2C(F)(F)F)cc1	HIF-2a block 85, Peg3 promoter 84 | HIF-2a inh conf inactive | HIF-1a cs 89
C[C@@H](O)CNC(=O)c1[nH]cnc1C(=O)Nc1ccc(CNC(=O)OC(C)(C)C)cc1	none
O=C(Nc1cc2ccccc2oc1=O)c1ccccc1	TWEAK-Fn14 inh 90.3, HIF-2a block 40.0, Peg3 promoter 53.5, TROY NFkB inh 65.8 | HIF-2a inh conf 68.3 | HIF-1a cs 62.7
Cc1csc(SCC(=O)N(C)CC(=O)Nc2ccccc2Cl)n1	none
CC(=O)Nc1nnc(C2=COCCO2)o1	none
O=C1c2ccc(Cl)cc2S(=O)(=O)c2cccc(C(=O)N3CCC(Cc4ccccc4)CC3)c21	HIF-2a block 50, Peg3 promoter 91, TROY NFkB inh 65 | HIF-2a inh conf inactive | HIF-1a cs 105
COc1nn(-c2ccccc2)c(=O)c(Cl)c1Cl	TWEAK-Fn14 inh 99, HIF-2a block 93, KKLEB tox -66, Peg3 promoter 105, CF NFkB block 91, TROY NFkB inh 74 | HIF-2a inh conf 65 | HIF-1a cs 106
O=C(CCl)N(C1CCCC1)C1CCS(=O)(=O)C1 (configuration not stated)	none | Mdm2-MdmX confirm 101.7
COc1ccc(OC)c(NC(=O)c2nc(S(=O)(=O)Cc3ccccc3)ncc2Cl)c1	TWEAK-Fn14 inh 76.1, HIF-2a block 88.9, KKLEB tox -105.2, Peg3 promoter 106.4, CF NFkB block 89.2, TROY NFkB inh 83.1 | Mdm2-MdmX confirm 102.7 | HIF-2a inh conf 99.1 | HIF-1a cs 104.4
